The text below walks through data of PubChem BioAssay (NCI).

Some test systems named below: NCI-H23 lung; NCI-H226 lung; NCI-H322M lung; HOP-62 NSCLC; NCI-H460 lung; HOP-92 NSCLC; NCI-H522 lung; A549/ATCC NSCLC; 786-0 renal; COLO 205 colon.
Holding throughout (assay): NCI-60 one-dose screen, 48 h (100 = growth as untreated, 0 = no growth, -100 = all killed)
What all share (details): 10 µM

Structures are written as SMILES. Compounds without any hit were thinned out: in the full panel of roughly 83,000, 20% have a hit.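 Assay: single dose, 48 h. Readout: percent growth (0 = no net growth; negative = cell death). Active: <10.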 A number with no mark means an inactive call. Active and inactive are the calls of the source.

As to `O=[N+]([O-])c1ccc(-c2nc(-c3ccccc3)c(-c3ccccc3)n2-c2ccc(S(=O)(=O)Nc3ncccn3)cc2)cc1`, the growth in the assay on NCI-H23 lung is 23.9%; in the assay with NCI-H226 lung, 27.7%; with NCI-H322M lung, 65.7%; in the assay on HOP-62 NSCLC, 61.9%; with NCI-H460 lung, 31.3%; with HOP-92 NSCLC, 5.67% (active). Besides, the growth is 69.4% in the assay with NCI-H522 lung, 60% in the assay with A549/ATCC NSCLC, 35.9% in the assay with 786-0 renal and 125% in the assay with COLO 205 colon.
For the compound `COc1cnc2c(c1)C(=O)c1c-2n(CCCNC(C)C)c(=O)c2cc(OC)c(OC)cc12`, the growth was 26.9% in the assay on NCI-H23 lung; 41.4% with NCI-H226 lung; 46.5% in the assay with NCI-H322M lung; 16.7% in the assay on HOP-62 NSCLC; 16% with NCI-H460 lung; 60.9% with HOP-92 NSCLC. Moreover, the growth with NCI-H522 lung is 41.3%; with A549/ATCC NSCLC, 46.6%; with 786-0 renal, 22.9%; with COLO 205 colon it was 39.2%.
Regarding `COc1ccc(-c2cc(C(=O)N=Nc3c(O)[nH]c4ccccc34)c3ccccc3n2)cc1`, the growth in the assay on NCI-H23 lung was -36.4% (active); with NCI-H226 lung it was -36% (active); in the assay with NCI-H322M lung, 6.23% (active); in the assay with HOP-62 NSCLC, -42.7% (active); in the assay with NCI-H460 lung it was -70.4% (active); in the assay with HOP-92 NSCLC, -46.5% (active). Also, the growth in the assay on NCI-H522 lung is 24.3%; in the assay with A549/ATCC NSCLC, -37.4% (active); in the assay on 786-0 renal, -40.9% (active); with COLO 205 colon, -5.77% (active).
In the case of `COc1csc(/C=N/NC(=O)c2[nH]c3ccc(Br)cc3c2-c2ccccc2)c1`, the growth in the assay with NCI-H23 lung is 7.1% (active); in the assay on NCI-H226 lung it was 23.1%; in the assay with NCI-H322M lung it was 34.7%; in the assay with HOP-62 NSCLC, 24.9%; in the assay with NCI-H460 lung it was -5.74% (active); in the assay with HOP-92 NSCLC it was 49.2%. Besides, the growth with NCI-H522 lung was -48.5% (active); in the assay on A549/ATCC NSCLC, 13.7%; with 786-0 renal, 4.83% (active); in the assay on COLO 205 colon, -79.9% (active).
For `CC1(C)CC[C@]2(C(=O)NCCCNCCCCNCCCN)CC[C@]3(C)C(=CC[C@@H]4[C@@]5(C)Cc6c([nH]c7ccccc67)C(C)(C)[C@@H]5CC[C@]43C)[C@H]2C1`, the growth was 83.7% in the assay with NCI-H23 lung; 71.8% in the assay on NCI-H226 lung; 101% in the assay with NCI-H322M lung; 85% with HOP-62 NSCLC; 96.5% in the assay with NCI-H460 lung; 60.5% in the assay on HOP-92 NSCLC. Moreover, the growth was 79.6% in the assay on NCI-H522 lung, 86.5% in the assay on A549/ATCC NSCLC, 89.1% in the assay on 786-0 renal and 115% in the assay with COLO 205 colon.
As for `NS(=O)(=O)c1ccc(NC(=O)CSc2ccc(-c3ccccc3)nn2)c(Br)c1`, the growth is 59.1% in the assay with NCI-H23 lung; 20.5% in the assay on NCI-H226 lung; 64.3% in the assay on NCI-H322M lung; 17.4% in the assay on HOP-62 NSCLC; 82.4% with NCI-H460 lung; -20.3% (active) with HOP-92 NSCLC. In addition, the growth in the assay with NCI-H522 lung is 42.4%; with A549/ATCC NSCLC, 70.4%; in the assay on 786-0 renal, 19.5%; with COLO 205 colon, 137%.
Take `Cc1cc(C)cc(Oc2cccc(-c3c(C)nnn3C3CCN(CCN(C)C)CC3)n2)c1`: the growth with NCI-H23 lung is 34.5%; in the assay with NCI-H226 lung, 5.11% (active); in the assay with NCI-H322M lung, 40%; with HOP-62 NSCLC, 42.5%; in the assay on NCI-H460 lung it was 51.1%; in the assay on HOP-92 NSCLC, -9.61% (active). Also, the growth in the assay with NCI-H522 lung was -15.7% (active); in the assay on A549/ATCC NSCLC, 30.3%; with 786-0 renal, 22.3%; with COLO 205 colon it was -74% (active).
As for `O=C(CS(=O)(=O)c1oc(-c2ccc(Cl)cc2)nc1S(=O)(=O)c1ccc(Cl)cc1)N1CCOCC1`, the growth in the assay on NCI-H23 lung is 48.9%; with NCI-H226 lung, 78.2%; in the assay with NCI-H322M lung it was 93.5%; in the assay with HOP-62 NSCLC it was 84.3%; in the assay on NCI-H460 lung, 107%; in the assay on HOP-92 NSCLC, -25.5% (active). Moreover, the growth with NCI-H522 lung was -14.8% (active); in the assay on A549/ATCC NSCLC it was 83.7%; in the assay with 786-0 renal it was 40.3%; in the assay on COLO 205 colon it was 10.5%.
`Cc1cc(C)nc(NS(=O)(=O)c2ccc(N/C(N)=N/c3nccc(-c4cccs4)n3)cc2)n1`: the growth in the assay with NCI-H23 lung is 90%; in the assay with NCI-H226 lung it was 77.8%; in the assay on NCI-H322M lung, 95.6%; in the assay on HOP-62 NSCLC, 83%; in the assay on NCI-H460 lung, 99.2%; with HOP-92 NSCLC, 107%. The growth was 90.5% in the assay on NCI-H522 lung, 99.7% in the assay on A549/ATCC NSCLC, 111% in the assay with 786-0 renal and 105% in the assay on COLO 205 colon.
With `COc1ccc(CCN2C(=O)/C(=C/c3csc(C#N)n3)SC2=S)cc1`, the growth with NCI-H23 lung was 24.3%; in the assay on NCI-H226 lung it was 98.5%; with NCI-H322M lung it was 86.4%; with HOP-62 NSCLC, 83.5%; in the assay on NCI-H460 lung it was 68.2%; with HOP-92 NSCLC it was -5.5% (active). Further, the growth in the assay with NCI-H522 lung was -69.8% (active); in the assay on A549/ATCC NSCLC, 89%; in the assay on 786-0 renal it was -55.2% (active); in the assay on COLO 205 colon it was -75% (active).
In the case of `CCCCCCCCCCCCCCCCCCCC(=O)NCCc1c[nH]c2ccc(OC(=O)CCCC(=O)OCCOOCCOOCCOOCCOOCCOOCCOOCCOOCCOOCCOOCCOOCCOOCCOC)cc12`, the growth was 59.7% in the assay with NCI-H23 lung; 52.9% with NCI-H226 lung; 109% in the assay with NCI-H322M lung; 120% in the assay on HOP-62 NSCLC; 50.4% in the assay on NCI-H460 lung; 74.7% in the assay on HOP-92 NSCLC. Besides, the growth with NCI-H522 lung is -82.9% (active); in the assay with A549/ATCC NSCLC, 42.3%; with 786-0 renal, 83.9%; with COLO 205 colon it was 117%.
As for `CCN1CCN(Cc2ccc(C(=O)Nc3cccc(-c4cn(-c5ccc6oc(=O)ccc6c5)nn4)c3)cc2C(F)(F)F)CC1`, the growth with NCI-H23 lung is -100% (active); in the assay with NCI-H226 lung, -82.1% (active); in the assay with NCI-H322M lung, -100% (active); in the assay on HOP-62 NSCLC it was -99.5% (active); in the assay on NCI-H460 lung, -100% (active); in the assay on HOP-92 NSCLC, -18% (active). In addition, the growth was -100% (active) in the assay with NCI-H522 lung, -100% (active) with A549/ATCC NSCLC, -100% (active) with 786-0 renal and 48.1% in the assay on COLO 205 colon.
Turning to `CN1CCN(c2ccc(Nc3nc(NCCCNC(=O)c4ccccc4)c4sccc4n3)cc2)CC1`, the growth in the assay on NCI-H23 lung was 82.5%; with NCI-H226 lung, 84.6%; in the assay with NCI-H322M lung it was 84.2%; with HOP-62 NSCLC, 93.5%; in the assay on NCI-H460 lung, 67.6%; with HOP-92 NSCLC, 69.3%. The growth was 91.5% in the assay with NCI-H522 lung, 24.9% in the assay on 786-0 renal and 93.8% with COLO 205 colon.
